Data: PubChem BioAssay (NCI)
The panel holds about 83,000 compounds, 20% with a hit somewhere; the sample as a whole holds those more often.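 Cells were grown in 96-well plates and exposed to the test compound at a single concentration for 48 hours; results are reported as percent growth, with values below 10 considered active.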

Key:
Assay in all cases: NCI-60 one-dose screen, 48 h (100 = growth as untreated, 0 = no growth, -100 = all killed)
HCT-15 colon = settings: 10 µM unless noted
HT29 colon = settings: 10 µM unless noted
SNB-75 CNS = settings: 10 µM unless noted
SNB-19 CNS = settings: 10 µM unless noted
U251 CNS = settings: 10 µM unless noted
PC-3 prostate = settings: 10 µM unless noted
SK-MEL-5 melanoma = settings: 10 µM unless noted
UACC-62 melanoma = settings: 10 µM unless noted
LOX IMVI melanoma = settings: 10 µM
SK-MEL-28 melanoma = settings: 10 µM unless noted
SK-MEL-2 melanoma = settings: 10 µM unless noted
EKVX NSCLC = settings: 10 µM unless noted
SN12C renal = settings: 10 µM unless noted
UO-31 renal = settings: 10 µM unless noted
TK-10 renal = settings: 10 µM unless noted
ACHN renal = settings: 10 µM unless noted
CAKI-1 renal = settings: 10 µM unless noted
CCRF-CEM leukemia = settings: 10 µM unless noted
MOLT-4 leukemia = settings: 10 µM unless noted
A498 renal = settings: 10 µM unless noted

Measured: growth

COc1cc(C(=O)NC(=S)NCc2ccncc2)cc(OC)c1OC
inactive: HCT-15 colon 95.5% | HT29 colon 89.2% | SNB-75 CNS 92.5% | SNB-19 CNS 106% | U251 CNS 98.7% | PC-3 prostate 95.9% | SK-MEL-5 melanoma 90.3% | UACC-62 melanoma 99.3% | LOX IMVI melanoma 97.7% | SK-MEL-28 melanoma 102% | SK-MEL-2 melanoma 89.5% | EKVX NSCLC 99.4% | SN12C renal 102% | UO-31 renal 77.4% | TK-10 renal 103% | ACHN renal 94.2% | CAKI-1 renal 91.4% | CCRF-CEM leukemia 99.5% | MOLT-4 leukemia 86.1%

CC12CCC3c4ccc(O)cc4CCC3C1CCC2=O (stereo not given)
inactive: HCT-15 colon 101% | HT29 colon 96.4% | SNB-75 CNS 93.4% | SNB-19 CNS 98.2% | U251 CNS 101% | PC-3 prostate 85.3% | SK-MEL-5 melanoma 101% | UACC-62 melanoma 94.6% | LOX IMVI melanoma 103% | SK-MEL-28 melanoma 106% | SK-MEL-2 melanoma 98.7% | EKVX NSCLC 83.8% | SN12C renal 96.2% | UO-31 renal 81.7% | TK-10 renal 91.1% | ACHN renal 103% | CAKI-1 renal 102% | CCRF-CEM leukemia 93.7% | MOLT-4 leukemia 81.1%

Cc1c(Cl)cccc1NC(=S)NC(=O)c1ccccc1
inactive: HCT-15 colon 92.6% | HT29 colon 90.3% | SNB-75 CNS 90.5% | SNB-19 CNS 107% | U251 CNS 84.9% | PC-3 prostate 89.2% | SK-MEL-5 melanoma 90.1% | UACC-62 melanoma 92.7% | LOX IMVI melanoma 99.3% | SK-MEL-28 melanoma 102% | SK-MEL-2 melanoma 96% | EKVX NSCLC 71.6% | SN12C renal 98.6% | UO-31 renal 85.5% | TK-10 renal 93.5% | ACHN renal 113% | CAKI-1 renal 79.4% | CCRF-CEM leukemia 95.3% | MOLT-4 leukemia 83.9%

CSCC[C@@H]1C(=O)N(C)[C@H](C(C)(C)C)N1C(=O)c1ccccc1
inactive: HCT-15 colon 113% | HT29 colon 116% | SNB-75 CNS 85.2% | SNB-19 CNS 114% | U251 CNS 99.3% | PC-3 prostate 104% | SK-MEL-5 melanoma 106% | UACC-62 melanoma 101% | LOX IMVI melanoma 95.4% | SK-MEL-28 melanoma 107% | SK-MEL-2 melanoma 106% | EKVX NSCLC 102% | SN12C renal 104% | UO-31 renal 90.4% | TK-10 renal 106% | ACHN renal 110% | CAKI-1 renal 100% | A498 renal 126% | CCRF-CEM leukemia 111% | MOLT-4 leukemia 116%

O=c1n(CC2CO2)c(=O)n(CC2CO2)n1CC1CO1 (stereo not given)
inactive: HCT-15 colon 60.5% | HT29 colon 69.5% | SNB-75 CNS 79.5% | SNB-19 CNS 62.4% | U251 CNS 54.3% | PC-3 prostate 70% | SK-MEL-5 melanoma 67.1% | UACC-62 melanoma 54.1% | LOX IMVI melanoma 52.1% | SK-MEL-28 melanoma 93% | SK-MEL-2 melanoma 41.1% | EKVX NSCLC 97.4% | SN12C renal 69.7% | UO-31 renal 51% | TK-10 renal 74.2% | ACHN renal 22.3% | CAKI-1 renal 28.6% | A498 renal 85.2% | CCRF-CEM leukemia 37.5% | MOLT-4 leukemia 19.2%

COc1cc(C(=O)O)c(O)c(C(C)(C)C)c1
inactive: HCT-15 colon 108% | HT29 colon 109% | SNB-75 CNS 96.8% | SNB-19 CNS 98.9% | U251 CNS 95.2% | PC-3 prostate 97.6% | SK-MEL-5 melanoma 96.5% | UACC-62 melanoma 104% | LOX IMVI melanoma 98.8% | SK-MEL-28 melanoma 109% | SK-MEL-2 melanoma 106% | EKVX NSCLC 102% | SN12C renal 103% | UO-31 renal 92.9% | TK-10 renal 105% | ACHN renal 109% | CAKI-1 renal 102% | A498 renal 96.3% | MOLT-4 leukemia 98.1%

C=C1C(=O)C2CCN1CC2
inactive: HCT-15 colon 105% | HT29 colon 89.8% | SNB-75 CNS 89.2% | SNB-19 CNS 105% | U251 CNS 100% | PC-3 prostate 101% | SK-MEL-5 melanoma 104% | UACC-62 melanoma 97.3% | LOX IMVI melanoma 98.9% | SK-MEL-28 melanoma 95.6% | SK-MEL-2 melanoma 105% | EKVX NSCLC 103% | SN12C renal 101% | UO-31 renal 89.1% | TK-10 renal 99.9% | ACHN renal 86.8% | CAKI-1 renal 92% | A498 renal 97.6% | MOLT-4 leukemia 78.2%

CCN1CCCC(N2c3ccccc3Sc3ccccc32)C1 (stereo not given)
inactive: HCT-15 colon 102% | HT29 colon 89.3% | SNB-75 CNS 92.8% | SNB-19 CNS 110% | U251 CNS 94.6% | PC-3 prostate 97.4% | SK-MEL-5 melanoma 97% | UACC-62 melanoma 104% | LOX IMVI melanoma 91.2% | SK-MEL-28 melanoma 105% | SK-MEL-2 melanoma 97.4% | EKVX NSCLC 116% | SN12C renal 101% | UO-31 renal 79.1% | TK-10 renal 78.8% | ACHN renal 98.5% | CAKI-1 renal 101% | A498 renal 100% | MOLT-4 leukemia 96.3%

CCOc1ccncc1[N+](=O)[O-]
inactive: HCT-15 colon 110% | HT29 colon 107% | SNB-75 CNS 101% | SNB-19 CNS 125% | U251 CNS 96.9% | PC-3 prostate 106% | SK-MEL-5 melanoma 106% | UACC-62 melanoma 100% | LOX IMVI melanoma 99.6% | SK-MEL-28 melanoma 102% | SK-MEL-2 melanoma 104% | EKVX NSCLC 104% | SN12C renal 110% | UO-31 renal 99.9% | TK-10 renal 104% | ACHN renal 115% | CAKI-1 renal 103% | A498 renal 121% | MOLT-4 leukemia 102%

O=S(Cc1ccccc1)/C(=C/NC(=S)Nc1ccccc1)c1ccccc1 (stereo not given)
inactive: HCT-15 colon 106% | HT29 colon 104% | SNB-75 CNS 80.2% | SNB-19 CNS 110% | U251 CNS 100% | PC-3 prostate 95.4% | SK-MEL-5 melanoma 104% | UACC-62 melanoma 103% | LOX IMVI melanoma 90.9% | SK-MEL-28 melanoma 106% | SK-MEL-2 melanoma 104% | EKVX NSCLC 102% | SN12C renal 109% | UO-31 renal 81.7% | TK-10 renal 119% | ACHN renal 97.2% | CAKI-1 renal 94.8% | A498 renal 120% | MOLT-4 leukemia 103%

C=C1C(=O)C2CCC1C2 (stereo not given)
inactive: HCT-15 colon 99.8% | HT29 colon 102% | SNB-75 CNS 103% | SNB-19 CNS 107% | U251 CNS 109% | PC-3 prostate 105% | SK-MEL-5 melanoma 105% | UACC-62 melanoma 108% | LOX IMVI melanoma 106% | SK-MEL-28 melanoma 119% | SK-MEL-2 melanoma 101% | EKVX NSCLC 109% | SN12C renal 104% | UO-31 renal 82.2% | TK-10 renal 109% | ACHN renal 112% | CAKI-1 renal 101% | A498 renal 93.7% | MOLT-4 leukemia 94.7%

O=C(O)c1c[nH]c2ccccc2c1=O
inactive: HCT-15 colon 110% | HT29 colon 97.6% | SNB-75 CNS 89.9% | SNB-19 CNS 101% | U251 CNS 93.9% | PC-3 prostate 97.6% | SK-MEL-5 melanoma 101% | UACC-62 melanoma 101% | LOX IMVI melanoma 97.2% | SK-MEL-28 melanoma 102% | SK-MEL-2 melanoma 95.1% | EKVX NSCLC 103% | SN12C renal 103% | UO-31 renal 90.6% | TK-10 renal 97.7% | ACHN renal 102% | CAKI-1 renal 100% | A498 renal 127% | MOLT-4 leukemia 90%

CCOC(=O)CNC(=O)Sc1ccc(C(C)(C)C)cc1
inactive: HCT-15 colon 94.3% | HT29 colon 114% | SNB-75 CNS 75.7% | SNB-19 CNS 103% | U251 CNS 83.5% | PC-3 prostate 106% | SK-MEL-5 melanoma 107% | UACC-62 melanoma 91% | LOX IMVI melanoma 83.9% | SK-MEL-28 melanoma 113% | SK-MEL-2 melanoma 87.1% | EKVX NSCLC 111% | SN12C renal 93.5% | UO-31 renal 64.2% | TK-10 renal 96% | ACHN renal 101% | CAKI-1 renal 100% | A498 renal 119% | MOLT-4 leukemia 32.5%

CC(C)OCC(CCl)OC(=O)Nc1ccccc1 (stereo not given)
inactive: HCT-15 colon 108% | HT29 colon 102% | SNB-75 CNS 92.2% | SNB-19 CNS 105% | U251 CNS 97.2% | PC-3 prostate 98.8% | SK-MEL-5 melanoma 101% | UACC-62 melanoma 101% | LOX IMVI melanoma 97% | SK-MEL-28 melanoma 111% | SK-MEL-2 melanoma 102% | EKVX NSCLC 104% | SN12C renal 96.7% | UO-31 renal 80.9% | TK-10 renal 91.7% | ACHN renal 105% | CAKI-1 renal 98.2% | A498 renal 103% | MOLT-4 leukemia 99.9%

S=C=Nc1ccc2ccccc2c1
inactive: HCT-15 colon 96.6% | HT29 colon 105% | SNB-75 CNS 94.5% | SNB-19 CNS 101% | U251 CNS 97.8% | PC-3 prostate 102% | SK-MEL-5 melanoma 106% | UACC-62 melanoma 102% | LOX IMVI melanoma 94.2% | SK-MEL-28 melanoma 111% | SK-MEL-2 melanoma 106% | EKVX NSCLC 103% | SN12C renal 111% | UO-31 renal 85.1% | TK-10 renal 109% | ACHN renal 100% | CAKI-1 renal 87.7% | CCRF-CEM leukemia 106% | MOLT-4 leukemia 98.1%

CC(C)N(C(=O)c1ccccc1)C(C)C
inactive: HCT-15 colon 104% | HT29 colon 107% | SNB-75 CNS 100% | SNB-19 CNS 113% | U251 CNS 95.9% | PC-3 prostate 98.9% | SK-MEL-5 melanoma 97.7% | UACC-62 melanoma 108% | LOX IMVI melanoma 104% | SK-MEL-28 melanoma 105% | SK-MEL-2 melanoma 114% | EKVX NSCLC 104% | SN12C renal 107% | UO-31 renal 104% | TK-10 renal 98.2% | ACHN renal 108% | CAKI-1 renal 98.5% | A498 renal 86.6% | MOLT-4 leukemia 111%

CN(C)c1ccc2c(N(C)C)cc(N(C)C)nc2c1
inactive: HCT-15 colon 92% | HT29 colon 34.4% | SNB-75 CNS 92.5% | SNB-19 CNS 84.5% | U251 CNS 90.8% | PC-3 prostate 72.6% | SK-MEL-5 melanoma 100% | UACC-62 melanoma 81.9% | LOX IMVI melanoma 87.7% | SK-MEL-28 melanoma 84.4% | SK-MEL-2 melanoma 143% | EKVX NSCLC 75.8% | SN12C renal 83.1% | UO-31 renal 50.3% | TK-10 renal 104% | ACHN renal 76.5% | CAKI-1 renal 68.6% | A498 renal 78.9% | MOLT-4 leukemia 80.3%
